Test results as given in PubChem BioAssay AID853 (Columbia University Molecular Screening Center, 2007).
The campaign covered roughly 47,000 compounds. About 200 (0.43%) were called active. About 1% were inconclusive and are not listed.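 How the source made its calls: active means inhibition of aggregate fluorescence above about 70%, also judged a hit by eye on the cell image (limit read from the data, passing the limit was not always enough); inconclusive means no rule stated for this call; inactive means not judged a hit on image review.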 The list comes from a sample in which actives are over-represented; it also holds similar structures and randomly drawn compounds.

Test: removal of polyQ htt aggregates in HeLa – imaging, HeLa Exon1htt(103Q)mCFP, confocal imaging, primary screen (AID 853);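 further: cells exposed to compound for three days before fixation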
Conditions: aggregate imaging, at 1.5 µM; fraction fluorescence in grains: measured here: aggregate grain fluorescence fraction, stronger effect = lower value; inhibition: stronger effect = higher value, zero = plate's median compound well

| SMILES | fraction fluorescence in grains | inhibition |
| --- | --- | --- |
| C=CCn1c(-c2ccc3[nH]c(C)c(C)c3c2)n[nH]c1=S | 89.3 | -112% (inactive) |
| CCCCCCC12CCC(C(=O)O)(CC1)CC2 | 16.8 | 6% (inactive) |
| O=C(CSc1nnc(-c2cccs2)n1-c1ccccc1)NCc1ccco1 | 19.3 | -12.1% (inactive) |
| COc1ccccc1NC(=O)CSc1nnc(C)n1CC1CCCO1 (centres undefined) | 15.8 | 17.7% (inactive) |
| Cc1cccc(N(C(=O)Cc2cccs2)C(C(=O)NC2CCCC2)c2ccsc2)c1 (centres undefined) | 20.3 | 34% (inactive) |
| CC(NC(=O)CSc1nc2c(cc1C#N)CN(C)CC2)c1ccccc1 (centres undefined) | 10.8 | 73.3% (active) |
| O=c1c2ccccc2nc2n1C(CSCc1ccccc1)CS2 (centres undefined) | 35.3 | 8.1% (inactive) |
| CCOc1ccc(N(CC(=O)NC2CCCCCC2)S(=O)(=O)c2c(C)[nH]c(=O)[nH]c2=O)cc1 | 41.2 | -15.2% (inactive) |
| Cc1nc(NC2=NC(C(=O)Nc3ccc(Cl)cc3)CC(=O)N2)nc2ccccc12 (centres undefined) | 22.8 | 22.1% (inactive) |
| COc1ccc(NC(=O)COC(=O)Cn2c(C)nc3ccccc32)cc1OC | 48.2 | -28% (inactive) |
| Cc1cc(C)c2c(-n3cccc3)c(NC(=O)OCc3ccccc3)sc2n1 | 37.4 | -74.7% (inactive) |
| Cc1ccc(-c2cnc(NC(=O)CCC(=O)N(C)Cc3ccccc3)n2C)cc1 | 44.1 | -11.1% (inactive) |
| Cc1ccc(CCN2CC(C(=O)O)CC2=O)cc1 (centres undefined) | 14.7 | 30.2% (inactive) |
| COc1cc(C)c(C(C)C)cc1S(=O)(=O)n1ccnc1 | 38.5 | -120% (inactive) |
| COc1ccccc1-c1nnc(SCC(=O)Nc2ccccc2)o1 | 4.28 | 73.5% (active) |
| CC(C)c1nc(N2CCOCC2)c(C#N)c2c1COC(C)(C)C2 | 31.9 | 13.4% (inactive) |
| O=c1[nH]c2c(c(=O)n1Cc1ccccc1)CCC2 | 13.3 | 28.6% (inactive) |
| O=C1/C(=C\Nc2ccccc2)CCN1c1ncccn1 | 25.9 | 18.4% (inactive) |
| COc1cc(/C=C(\C#N)c2nc3c(s2)CC(C)CC3)ccc1O (centres undefined) | 38.1 | 4% (inactive) |
| COc1cccc(OC)c1C(=O)Nc1ccc(N2CCCCC2)cc1 | 19.3 | 18.4% (inactive) |
| Cc1ccccc1CS(=O)(=O)CC1(O)CCN(C(=O)c2cccc(C(F)(F)F)c2)CC1 | 32.9 | 14.5% (inactive) |
| O=C(CSCc1ccc(Cl)cc1)N1CCCCC1 | 25.4 | -26.2% (inactive) |

| SMILES | fraction fluorescence in grains | inhibition |
| --- | --- | --- |
| c1ccc(-c2noc(-c3cccs3)n2)nc1 | 20.2 | -19.7% (inactive) |
| Cc1noc(COc2ccccc2OCc2onc(C)c2Cl)c1Cl | 24.8 | -49.4% (inactive) |
| CC(=O)c1cccc(NC(=O)c2ccncc2)c1 | 33.8 | 20.4% (inactive) |
| Cn1ccs/c1=N\S(=O)(=O)c1ccc(C(C)(C)C)cc1 | 37.7 | 0.2% (inactive) |
| CC1(C)CC(=O)C(C=NCCN2CCN(C(=S)Nc3cccc(Cl)c3)CC2)=C(O)C1 | 25.7 | 12.3% (inactive) |
| O=C(Oc1ccc([N+](=O)[O-])cc1)c1ccc2ccccc2n1 | 23.8 | 33% (inactive) |
| CCOc1ccc2c(c1)C(c1ccc(C)cc1)=NNC(c1ccc(C)cc1)=N2 | 11 | 38.1% (inactive) |
| Cc1c(CN2CCC(C)CC2)c(=O)n(-c2ccccc2)n1C | 56.1 | -32.3% (inactive) |
| CCN(CC)CCN1C(=O)C(=O)/C(=C(/O)c2cnn(-c3ccccc3)c2C)C1c1cccs1 (centres undefined) | 54.5 | -25.7% (inactive) |
| CCOC(=O)C1CCN(Cc2coc3ccc(Cl)cc3c2=O)CC1 | 22.3 | -15.2% (inactive) |
| O=C(NC1(C(F)(F)F)NC(=O)N(Cc2cccnc2)C1=O)c1ccccc1Cl (centres undefined) | 32.6 | 13.2% (inactive) |
| Cn1c(CO)cnc1SCc1ccccc1 | 10.9 | 71.7% (active) |
| Cc1cc2cc(CN(Cc3cccs3)Cc3nnnn3CC3CCCO3)c(=O)[nH]c2cc1C (centres undefined) | 18 | 47.9% (inactive) |
| COc1ccc(Cl)cc1C(=O)NCC#N | 28.6 | 27.9% (inactive) |
| COc1ccc(-n2c(SCC(=O)NCc3cccs3)nnc2-c2ccoc2C)cc1 | 22.6 | 33.8% (inactive) |
| O=C(Oc1cccnc1)c1cc2ccccc2oc1=O | 21 | -5.6% (inactive) |
| C[C@H](NC(=O)NCCc1ccccc1)C(=O)O | 5.06 | 70.9% (active) |
| CCOc1ccccc1C1NC(=O)NC(C)=C1C(=O)OCc1ccco1 (centres undefined) | 36.7 | -10.5% (inactive) |
| CC1=CC(C)(C)N(C(=O)CSc2nccn2C)c2cc(C)ccc21 | 13.3 | 26.1% (inactive) |
| CCS(=O)(=O)N1CCN(C(=O)c2cccs2)CC1 | 32.5 | 27.2% (inactive) |
| Cc1ccc(C(=O)N/C(=C/C=C/c2ccccc2)C(=O)NCc2ccco2)cc1 | 45.3 | -47.5% (inactive) |
| CCC(c1nnnn1Cc1ccco1)N(Cc1cc2cc(OC)ccc2[nH]c1=O)C1CCCCC1 (centres undefined) | 12.1 | 36.8% (inactive) |

| SMILES | fraction fluorescence in grains | inhibition |
| --- | --- | --- |
| Cc1ccc(NC(=O)CSCC(=O)N2CCOCC2)cc1 | 29.1 | -41.8% (inactive) |
| Cn1c(NC(=O)c2ccc3c(c2)OCO3)cc(=O)n(C)c1=O | 24.1 | 28.1% (inactive) |
| Cc1cc(C)n(-c2c(F)c(F)c(COC(=O)c3ccccc3)c(F)c2F)n1 | 25.1 | -56.6% (inactive) |
| CCC(c1nnnn1C1CCCC1)N(Cc1cccs1)Cc1cc2cccc(C)c2[nH]c1=O (centres undefined) | 14.9 | 27.8% (inactive) |
| CCCC(=O)Nc1nc2ccc(NC(=O)c3cccnc3)cc2s1 | 48.5 | -19% (inactive) |
| COc1ccc(C(=O)NC(=S)Nc2ccccc2N2CCN(S(C)(=O)=O)CC2)cc1OC | 62.3 | -41.7% (inactive) |
| C=CCC(NCc1ccco1)c1ccc(OC)cc1 (centres undefined) | 62.5 | -55.5% (inactive) |
| O=C(c1ccccc1)c1cc(-c2ccccn2)c(N2CCOCC2)s1 | 30.5 | 22% (inactive) |
| Cc1nnc(SCC(=O)N2CCN(c3ccccc3)CC2)n1-c1ccccc1 | 45.5 | -15% (inactive) |
| COc1ccccc1-c1nnc(SCC(=O)Nc2cc(C)on2)o1 | 16.4 | 15.8% (inactive) |
| Cn1cnc2c1c(=O)n(Cc1c(Cl)cccc1Cl)c(=O)n2C | 24.1 | -22.3% (inactive) |
| COc1ccc(NC(=O)CCN2CCCC2)c(OC)c1 | 11.3 | 35.7% (inactive) |
| CCN(CC)CCNc1ccc(Cl)cc1[N+](=O)[O-] | 50.4 | -31% (inactive) |
| C=CCn1c(CSc2nc3ccccc3s2)nnc1SCC(=O)NCc1ccco1 | 28.7 | 26.8% (inactive) |
| CCC(=O)c1ccc(OCC(O)CN2CC(C)OC(C)C2)cc1 (centres undefined) | 7.49 | 75% (active) |
| N=c1c2c(-c3ccccc3)c(-c3ccccc3)oc2ncn1Cc1ccco1 | 39.1 | -27.2% (inactive) |
| COc1nc(-c2ccc(Cl)cc2)ccc1-c1noc(-c2cccs2)n1 | 28.7 | 4.7% (inactive) |
| CC(=O)N1CCN(c2cccc(C)c2C)CC1 | 46.1 | -25.4% (inactive) |
| C/C(=C\C(=O)c1ccc(Br)cc1)N1CCCCC1 | 28.4 | 28.3% (inactive) |
| COCCN(C(=O)c1ccco1)c1nnc(-c2ccc(OC)cc2)s1 | 39.8 | -2.8% (inactive) |
| COc1ccc(N(CC(=O)NC2CCCCC2)C(=O)CNC(=O)c2ccco2)c(OC)c1 | 22.1 | -26.1% (inactive) |
| COc1ccc(C(=O)NCCc2ccc(S(N)(=O)=O)cc2)cc1OC | 43.5 | -18.4% (inactive) |

| SMILES | fraction fluorescence in grains | inhibition |
| --- | --- | --- |
| COc1ccc(NS(=O)(=O)c2ccc(NC(=O)C(C)(C(F)(F)F)C(F)(F)F)cc2)nn1 | 26.9 | -29.8% (inactive) |
| CC(C)c1ccc(NC(=O)CCN2C(=O)c3ccc([N+](=O)[O-])cc3C2=O)cc1 | 13.6 | 55% (inactive) |
| COc1ccc(C(CNC(=O)c2cccnc2SC)N2CCOCC2)cc1 (centres undefined) | 16.3 | 9.2% (inactive) |
| Cc1ccccc1NC(=O)c1ccccc1NS(=O)(=O)c1cccc2cccnc12 | 11.2 | 46.2% (inactive) |
| Cc1ccc2cc(CCNC(=O)c3ccc4c(c3)OCO4)c(=O)[nH]c2c1 | 49.1 | -20% (inactive) |
| O=C(NCCCNCc1ccccc1)c1ccc(/C=N/O)nc1 | 39.1 | 3.6% (inactive) |
| O=C(CN1CCOCC1)Nc1c(-c2ccccc2)c2cc(Br)ccc2[nH]c1=O | 37.2 | 15.7% (inactive) |
| CN1C(=O)CC(N2CCN(c3ccccn3)CC2)C1=O (centres undefined) | 29.4 | -42.3% (inactive) |
| Cc1cc(C(=O)Nc2ccccc2N2CCOCC2)c2ccccc2n1 | 9.37 | 47.3% (inactive) |
| Cc1cccc2c(=O)n3c(nc12)CCCCC3 | 18.2 | 11% (inactive) |
| CCCc1cc(=O)[nH]c(SCC(=O)OCc2ccccc2)n1 | 59.2 | -54.1% (inactive) |
| Cc1ccnc(SCCn2c(N(C)Cc3ccccc3)nc3c2c(=O)n(C)c(=O)n3C)n1 | 35.6 | -10.6% (inactive) |
| CCN(CC)c1ccc(NC(=O)c2ccc(Cl)nc2)cc1 | 60.1 | -95.5% (inactive) |
| COC(=O)c1nc2ccccc2s1 | 22.8 | -27.8% (inactive) |
| O=C(NCCCCc1ccccc1)C1CC(c2ccc([N+](=O)[O-])cc2)=NO1 (centres undefined) | 23.6 | 39.3% (inactive) |
| CCOC(=O)c1c(NC(=O)CSc2nnc(CNc3ccc(C)cc3C)o2)sc(C)c1C | 20 | 0.1% (inactive) |
| O=C(c1ccc(F)cc1)c1c[nH]c(C(=O)NCc2cccnc2)c1 | 38.1 | 1% (inactive) |
| COc1ccccc1NS(=O)(=O)N(C)C | 33.9 | -71.4% (inactive) |
| COc1ccc(OC)c(/C=N/NC(=O)CSc2nnc(C)n2-c2ccccc2)c1 | 32.4 | -7.5% (inactive) |
| Cc1ccc(-n2ccc(=O)c(C(=O)O)n2)cc1 | 23.5 | 0.4% (inactive) |
| CCOc1ccc(C(=O)Nc2cc(OC)ccc2OC)cc1 | 47.6 | -28.5% (inactive) |
